Results published in PMC7862700, “An all-to-all approach to the identification of sequence-specific readers for epigenetic DNA modifications on cytosine”.

Tests used:
Test in all cases: DAPPL (digital affinity profiling via proximity ligation, sequencing); 10 mM Tris-HCl pH 7.5, 50 mM NaCl, 1 mM DTT, 4% glycerol, room temperature, 30 min; GST-TFs on glutathione beads, 16-mer random dsDNA library, 0.1% formaldehyde crosslink after washing; high values mean tight binding
Settings in all cases: protein: recombinant; tags: N-terminal GST; dsDNA, one strand shown
[1] = target: T1, FEV (Homo sapiens, UniProt Q99581 1-238)
T1 sequence: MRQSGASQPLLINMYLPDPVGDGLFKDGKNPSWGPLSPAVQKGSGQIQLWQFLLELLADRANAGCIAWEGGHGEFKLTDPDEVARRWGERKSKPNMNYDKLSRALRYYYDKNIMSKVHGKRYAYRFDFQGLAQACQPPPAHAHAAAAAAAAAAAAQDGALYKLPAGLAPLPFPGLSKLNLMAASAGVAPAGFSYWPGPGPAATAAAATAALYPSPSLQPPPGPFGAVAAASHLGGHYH
Summary of the method: (§1)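 Each value of binding signal is a hexamer's read frequency for a factor divided by the same hexamer's frequency in the tag-only sample. Barcoded, bead-captured GST fusions of human transcription factors made in yeast were pooled with that sample and incubated with 200 nmole of a random double-stranded 16-mer DNA library in Tris/NaCl/DTT/glycerol buffer at room temperature for 30 min. Washing, 0.1% formaldehyde crosslinking, proximity ligation, PCR and Illumina NextSeq500 sequencing followed.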

[2] = target: ETV5 (Homo sapiens, UniProt P41161 1-510)
Summary of the method: as §1

[3] = target: T2, SPIC (Homo sapiens, UniProt Q8N5J4 1-248)
T2 sequence: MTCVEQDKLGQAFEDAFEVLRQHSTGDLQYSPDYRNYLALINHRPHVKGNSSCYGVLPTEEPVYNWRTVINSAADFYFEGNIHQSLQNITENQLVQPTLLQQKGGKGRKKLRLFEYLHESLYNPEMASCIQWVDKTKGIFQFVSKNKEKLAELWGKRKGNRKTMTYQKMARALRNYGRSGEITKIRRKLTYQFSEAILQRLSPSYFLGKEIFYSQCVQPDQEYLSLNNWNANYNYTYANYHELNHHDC
Summary of the method: as §1

[4] = target: ELF4 (Homo sapiens, UniProt Q99607 1-663)
Summary of the method: as §1

[5] = target: T3, ELK4 (Homo sapiens, UniProt P28324-2 1-405)
T3 sequence: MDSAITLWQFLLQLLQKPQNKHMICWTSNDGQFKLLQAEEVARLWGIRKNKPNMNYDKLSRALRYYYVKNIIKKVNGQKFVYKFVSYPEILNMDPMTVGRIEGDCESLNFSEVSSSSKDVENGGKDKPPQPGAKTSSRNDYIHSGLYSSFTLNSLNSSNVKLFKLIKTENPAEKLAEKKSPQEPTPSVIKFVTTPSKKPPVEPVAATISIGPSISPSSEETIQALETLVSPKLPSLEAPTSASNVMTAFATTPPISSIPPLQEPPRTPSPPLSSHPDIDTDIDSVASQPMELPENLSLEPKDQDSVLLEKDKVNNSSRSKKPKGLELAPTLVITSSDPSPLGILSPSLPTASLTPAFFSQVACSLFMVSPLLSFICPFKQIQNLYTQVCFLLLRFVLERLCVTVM
Summary of the method: as §1

[6] = target: T4, ETV2 (Homo sapiens, UniProt O00321 1-342)
T4 sequence: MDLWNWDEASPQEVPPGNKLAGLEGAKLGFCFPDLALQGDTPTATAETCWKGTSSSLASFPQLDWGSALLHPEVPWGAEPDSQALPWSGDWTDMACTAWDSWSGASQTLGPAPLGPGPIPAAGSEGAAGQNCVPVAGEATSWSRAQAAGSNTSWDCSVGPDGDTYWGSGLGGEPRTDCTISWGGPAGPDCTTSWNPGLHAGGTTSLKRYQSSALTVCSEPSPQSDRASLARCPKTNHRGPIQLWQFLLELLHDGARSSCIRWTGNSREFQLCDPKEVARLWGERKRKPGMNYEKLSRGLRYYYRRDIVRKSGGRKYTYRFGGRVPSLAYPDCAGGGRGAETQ
Summary of the method: as §1

[7] = target: T5, ELF3 (Homo sapiens, UniProt P78545 1-371)
T5 sequence: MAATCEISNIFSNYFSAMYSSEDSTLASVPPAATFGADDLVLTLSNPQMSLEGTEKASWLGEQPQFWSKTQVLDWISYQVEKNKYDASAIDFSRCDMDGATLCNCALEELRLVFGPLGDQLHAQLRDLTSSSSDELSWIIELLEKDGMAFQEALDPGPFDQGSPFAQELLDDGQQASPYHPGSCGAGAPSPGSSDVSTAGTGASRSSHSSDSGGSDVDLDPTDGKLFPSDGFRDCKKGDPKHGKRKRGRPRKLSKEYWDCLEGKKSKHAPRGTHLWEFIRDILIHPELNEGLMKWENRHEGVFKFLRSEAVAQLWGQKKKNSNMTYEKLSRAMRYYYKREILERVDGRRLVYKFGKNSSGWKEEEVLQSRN
Summary of the method: as §1

[8] = target: ETV1 (Homo sapiens, UniProt P50549 1-477)
Summary of the method: as §1

Sequence of ETV1 (P50549 whole entry): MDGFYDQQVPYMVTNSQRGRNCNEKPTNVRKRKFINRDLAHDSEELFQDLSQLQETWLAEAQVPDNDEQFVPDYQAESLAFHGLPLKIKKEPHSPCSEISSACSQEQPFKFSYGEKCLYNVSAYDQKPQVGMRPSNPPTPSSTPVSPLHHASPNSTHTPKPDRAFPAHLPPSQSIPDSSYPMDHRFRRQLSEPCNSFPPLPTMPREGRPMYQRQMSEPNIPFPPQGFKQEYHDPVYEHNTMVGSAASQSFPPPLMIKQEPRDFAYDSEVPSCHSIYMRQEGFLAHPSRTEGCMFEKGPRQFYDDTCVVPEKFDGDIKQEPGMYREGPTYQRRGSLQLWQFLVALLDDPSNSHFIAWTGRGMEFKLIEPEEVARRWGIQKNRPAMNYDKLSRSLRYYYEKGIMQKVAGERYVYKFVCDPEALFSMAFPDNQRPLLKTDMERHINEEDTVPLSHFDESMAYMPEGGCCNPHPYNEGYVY
Sequence of ELF4 (Q99607 whole entry): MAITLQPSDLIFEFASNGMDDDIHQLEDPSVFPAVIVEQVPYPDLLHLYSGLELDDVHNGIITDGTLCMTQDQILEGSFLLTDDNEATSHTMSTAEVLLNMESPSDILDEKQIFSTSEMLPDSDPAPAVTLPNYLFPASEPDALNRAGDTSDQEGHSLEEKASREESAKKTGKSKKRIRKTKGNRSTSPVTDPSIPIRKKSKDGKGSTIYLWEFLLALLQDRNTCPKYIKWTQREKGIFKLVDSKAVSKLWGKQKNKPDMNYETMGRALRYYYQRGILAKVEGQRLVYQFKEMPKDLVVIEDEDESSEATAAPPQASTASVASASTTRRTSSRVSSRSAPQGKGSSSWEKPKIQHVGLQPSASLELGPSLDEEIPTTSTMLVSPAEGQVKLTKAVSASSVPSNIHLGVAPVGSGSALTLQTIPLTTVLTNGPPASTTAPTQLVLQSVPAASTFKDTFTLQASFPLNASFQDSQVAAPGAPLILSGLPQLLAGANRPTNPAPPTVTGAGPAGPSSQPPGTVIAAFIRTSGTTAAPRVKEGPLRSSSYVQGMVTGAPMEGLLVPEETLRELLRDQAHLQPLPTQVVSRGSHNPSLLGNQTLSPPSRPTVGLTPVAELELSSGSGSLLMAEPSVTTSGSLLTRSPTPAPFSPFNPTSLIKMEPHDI
Sequence of ETV5 (P41161 whole entry): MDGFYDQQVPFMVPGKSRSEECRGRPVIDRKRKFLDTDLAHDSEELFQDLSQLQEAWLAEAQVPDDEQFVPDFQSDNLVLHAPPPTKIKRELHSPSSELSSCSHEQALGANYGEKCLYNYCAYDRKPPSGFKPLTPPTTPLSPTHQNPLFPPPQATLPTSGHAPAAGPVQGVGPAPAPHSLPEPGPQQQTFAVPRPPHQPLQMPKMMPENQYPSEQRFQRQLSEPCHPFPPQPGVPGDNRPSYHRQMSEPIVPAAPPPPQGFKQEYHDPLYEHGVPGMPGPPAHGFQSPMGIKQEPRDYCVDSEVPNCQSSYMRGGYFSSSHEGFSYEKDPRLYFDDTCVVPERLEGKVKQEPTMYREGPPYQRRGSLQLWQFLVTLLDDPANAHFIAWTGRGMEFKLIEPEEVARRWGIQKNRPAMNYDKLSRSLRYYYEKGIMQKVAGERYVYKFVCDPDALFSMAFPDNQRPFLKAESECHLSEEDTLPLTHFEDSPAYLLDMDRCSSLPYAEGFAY

Sequence | binding signal [1] | binding signal [2] | binding signal [3] | binding signal [4] | binding signal [5] | binding signal [6] | binding signal [7] | binding signal [8]
CATAAC | 1.08 fold enrichment (6-mer frequency, TF over GST control) | 1.16 fold enrichment (6-mer frequency, TF over GST control) | 1.2 fold enrichment (6-mer frequency, TF over GST control) | 1.1 fold enrichment (6-mer frequency, TF over GST control) | 1.25 fold enrichment (6-mer frequency, TF over GST control) | 1.11 fold enrichment (6-mer frequency, TF over GST control) | 1.13 fold enrichment (6-mer frequency, TF over GST control) | 1.1 fold enrichment (6-mer frequency, TF over GST control)
CATGGT | 1.08 fold enrichment (6-mer frequency, TF over GST control) | 1.24 fold enrichment (6-mer frequency, TF over GST control) | 1.39 fold enrichment (6-mer frequency, TF over GST control) | 1.32 fold enrichment (6-mer frequency, TF over GST control) | 1.32 fold enrichment (6-mer frequency, TF over GST control) | 1.13 fold enrichment (6-mer frequency, TF over GST control) | 1.35 fold enrichment (6-mer frequency, TF over GST control) | 1.29 fold enrichment (6-mer frequency, TF over GST control)
CCGGTA | 1.81 fold enrichment (6-mer frequency, TF over GST control) | 1.59 fold enrichment (6-mer frequency, TF over GST control) | 1.69 fold enrichment (6-mer frequency, TF over GST control) | 1.45 fold enrichment (6-mer frequency, TF over GST control) | 1.41 fold enrichment (6-mer frequency, TF over GST control) | 1.52 fold enrichment (6-mer frequency, TF over GST control) | 1.6 fold enrichment (6-mer frequency, TF over GST control) | 1.59 fold enrichment (6-mer frequency, TF over GST control)
GATGCG | 1.15 fold enrichment (6-mer frequency, TF over GST control) | 1.14 fold enrichment (6-mer frequency, TF over GST control) | 1.24 fold enrichment (6-mer frequency, TF over GST control) | 1.14 fold enrichment (6-mer frequency, TF over GST control) | 1.32 fold enrichment (6-mer frequency, TF over GST control) | 1.16 fold enrichment (6-mer frequency, TF over GST control) | 1.11 fold enrichment (6-mer frequency, TF over GST control) | 1.06 fold enrichment (6-mer frequency, TF over GST control)
TGGCAG | 1.18 fold enrichment (6-mer frequency, TF over GST control) | 1.07 fold enrichment (6-mer frequency, TF over GST control) | 1.05 fold enrichment (6-mer frequency, TF over GST control) | 1.02 fold enrichment (6-mer frequency, TF over GST control) | 1.01 fold enrichment (6-mer frequency, TF over GST control) | 1.29 fold enrichment (6-mer frequency, TF over GST control) | 1.02 fold enrichment (6-mer frequency, TF over GST control) | 1.05 fold enrichment (6-mer frequency, TF over GST control)
ACCCGG | 1.61 fold enrichment (6-mer frequency, TF over GST control) | 1.89 fold enrichment (6-mer frequency, TF over GST control) | 1.61 fold enrichment (6-mer frequency, TF over GST control) | 1.7 fold enrichment (6-mer frequency, TF over GST control) | 1.52 fold enrichment (6-mer frequency, TF over GST control) | 1.63 fold enrichment (6-mer frequency, TF over GST control) | 1.77 fold enrichment (6-mer frequency, TF over GST control) | 1.81 fold enrichment (6-mer frequency, TF over GST control)
ACCTCA | 1.17 fold enrichment (6-mer frequency, TF over GST control) | 1.16 fold enrichment (6-mer frequency, TF over GST control) | 1.33 fold enrichment (6-mer frequency, TF over GST control) | 1.2 fold enrichment (6-mer frequency, TF over GST control) | 1.26 fold enrichment (6-mer frequency, TF over GST control) | 1.2 fold enrichment (6-mer frequency, TF over GST control) | 1.24 fold enrichment (6-mer frequency, TF over GST control) | 1.32 fold enrichment (6-mer frequency, TF over GST control)
ACAAAC | 1.15 fold enrichment (6-mer frequency, TF over GST control) | 1.08 fold enrichment (6-mer frequency, TF over GST control) | 1.11 fold enrichment (6-mer frequency, TF over GST control) | 1.12 fold enrichment (6-mer frequency, TF over GST control) | 1.08 fold enrichment (6-mer frequency, TF over GST control) | 1.24 fold enrichment (6-mer frequency, TF over GST control) | 1.12 fold enrichment (6-mer frequency, TF over GST control) | 1.12 fold enrichment (6-mer frequency, TF over GST control)
CTGACG | 1.11 fold enrichment (6-mer frequency, TF over GST control) | 1.2 fold enrichment (6-mer frequency, TF over GST control) | 1.13 fold enrichment (6-mer frequency, TF over GST control) | 1.06 fold enrichment (6-mer frequency, TF over GST control) | 1.11 fold enrichment (6-mer frequency, TF over GST control) | 1.35 fold enrichment (6-mer frequency, TF over GST control) | 1.05 fold enrichment (6-mer frequency, TF over GST control) | 1.09 fold enrichment (6-mer frequency, TF over GST control)
CAAACT | 1.17 fold enrichment (6-mer frequency, TF over GST control) | 1.16 fold enrichment (6-mer frequency, TF over GST control) | 1.14 fold enrichment (6-mer frequency, TF over GST control) | 1.17 fold enrichment (6-mer frequency, TF over GST control) | 1.15 fold enrichment (6-mer frequency, TF over GST control) | 1.21 fold enrichment (6-mer frequency, TF over GST control) | 1.06 fold enrichment (6-mer frequency, TF over GST control) | 1.28 fold enrichment (6-mer frequency, TF over GST control)
ACCCAC | 1.22 fold enrichment (6-mer frequency, TF over GST control) | 1.15 fold enrichment (6-mer frequency, TF over GST control) | 1.23 fold enrichment (6-mer frequency, TF over GST control) | 1.23 fold enrichment (6-mer frequency, TF over GST control) | 1.21 fold enrichment (6-mer frequency, TF over GST control) | 1.19 fold enrichment (6-mer frequency, TF over GST control) | 1.33 fold enrichment (6-mer frequency, TF over GST control) | 1.17 fold enrichment (6-mer frequency, TF over GST control)
CGGCAT | 1.09 fold enrichment (6-mer frequency, TF over GST control) | 1.13 fold enrichment (6-mer frequency, TF over GST control) | 1.18 fold enrichment (6-mer frequency, TF over GST control) | 1.06 fold enrichment (6-mer frequency, TF over GST control) | 1.1 fold enrichment (6-mer frequency, TF over GST control) | 1.25 fold enrichment (6-mer frequency, TF over GST control) | 1.02 fold enrichment (6-mer frequency, TF over GST control) | 1.19 fold enrichment (6-mer frequency, TF over GST control)
